Results filed as inconclusive are left out. Entries that show only a call come without a potency. The source made the active and inactive calls. Calls come from the whole dose curve.
These molecules were tested against cAMP-dependent protein kinase catalytic subunit alpha (Homo sapiens) (UniProt P17612) (assay: Protein Kinase A (PKA-HiBiT) enzymatic inhibition screen - Functional assay). Settings: luminescence; series mostly up to 57.5 µM.
Source text: National Center for Advancing Translational Sciences (NCATS),
National Institute of Health (NIH), Maryland
Discovery and optimization of novel protein-binding ligands underlies many of the methods and applications of biology, drug discovery, clinical diagnostics, and environmental toxicology. Assays for detecting the interaction of, for example, a molecule with a macromolecular target also referred to here as the target of interest (TOI) is dependent on a compatible output technology. Depending on the nature and knowledge surrounding the TOI, whether a receptor, enzyme, regulatory subunit or scaffold, or a sequence-defined nucleic acid folded into a complex tertiary structure, assay strategies can vary widely.
Here we exploit ligand-biased changes in the structural dynamics of the target protein to control reporter alpha complementation allowing a non-competitive, non-functional, non-separation measure of ligand-target interaction.
Using a chemical library of >1,200 compounds enriched for scaffolds known to be associated with the inhibition of firefly luciferase (FLuc) activity (PubChem AIDs 2309) we first illustrate and compare the Structural Dynamics Response (SDR) assay vs. the standard functional FLuc enzyme assay (2). Secondly, we show the specificity and sensitivity of the SDR for the Abelson tyrosine kinase (ABL1) compared to the serine/threonine protein kinase A, using an enriched chemical library of 128 compounds selected, in part, for activity annotated with ABL1 kinase activity using the Pharos database (3).
(1) A. S. Dixon et al., NanoLuc Complementation Reporter Optimized for Accurate Measurement of Protein Interactions in Cells. ACS Chem Biol 11, 400-408 (2016).
Chemistry & Biology, 19, 1060 - 1072 (2012).
(3) K. J. Kelleher et al., Pharos 2023: an integrated resource for the understudied human proteome. Nucleic Acids Res 51, D1405-D1416 (2023).
PROTOCOL TABLE (as described by Inglese J, Shamu CE and Guy RK. 2007)
SEQUENCE No. (e.g., 1, 2, 3, etc.); […] (e.g., C. elegans, Compounds, Incubation, Read, etc.); VALUE and DESCRIPTION.
1. Reagent. Dispense 4 uL PKA-N-HiBiT enzyme per well at a final enzyme concentration of 10 nM in buffer with 87.5 uM ATP (functional assay) into columns 2-48 of four replicate Greiner 1536-well white,solid bottom high base, medium plates per assay. Dispense respective buffer without enzyme at 4 uL/well in column 1 of assay plates using BioRaptr 2.
2. Compounds. Library compounds added at 23 nL/well by pin transfer. DMSO neutral control and H-89 positive control added at 25 nL/well, transfer by Mosquito dispenser.
3. Incubation. Incubate enzyme and compounds at room temperature for 30 min, protect from light.
4. Reagent. (Functional assay) Transfer 25 nL of kemptide peptide substrate to each well of four replicate kinase assay plates with Mosquito dispenser.
5. Incubation. (Functional assay) Kinase Enzyme incubated with peptide substrate for 3 h at room temperature, protected from light.
6. Reagent. (Functional assay) Add 4 uL/well of Kinase-Glo Plus reagent (Promega) to kinase activity assay plates.
7. Detector. (Functional assay) Luminescence measured using CCD-based camera (ViewLux) with settings as follows: Exposure, 1 sec; Gain, High; Speed, Slow; Binning, 2X.
Inglese J, Shamu CE and Guy RK, Reporting data from high throughput screening of small molecule libraries, Nature Chemical Biology, 2007, 3(8): 438-441. doi.org/10.1038/nchembio0807-438.

Row | Compound | Potency
1 | O=C(NCCCNc1nc(Nc2ccc(N3CCOCC3)cc2)ncc1C1CC1)C1CCC1 | inactive
2 | N#Cc1cn([C@@H]2O[C@H](CO)[C@H](O)[C@@H]2O)c2ncnc(N)c12 | inactive
3 | O=[N+]([O-])O[C@H]1CO[C@H]2[C@@H]1OC[C@H]2O[N+](=O)[O-] | inactive
4 | CCNC(=O)C[C@@H]1N=C(c2ccc(Cl)cc2)c2cc(OC)ccc2-n2c(C)nnc21 | inactive
5 | C/C(O)=C(\C#N)C(=O)Nc1cc(Br)ccc1Br | inactive
6 | Cc1[nH]nc2ccc(-c3cncc(OC[C@@H](N)Cc4c[nH]c5ccccc45)c3)cc12 | 2010 nM (active)
